Screening data from PubChem.
Only a selection was taken, and hits are over-represented in it overall.
RVFV N-RNA inh = blocks Rift Valley Fever Virus nucleoprotein binding to RNA; P21700; RVFV N-RNA binding, fluorescence polarization; stronger effect = lower value; % bound, % (no concentration beside the values); 20,000 tested, 0.1% active; AID 651828; in the data active = % bound below about 75%
Target sequence (P21700 whole entry, looked up): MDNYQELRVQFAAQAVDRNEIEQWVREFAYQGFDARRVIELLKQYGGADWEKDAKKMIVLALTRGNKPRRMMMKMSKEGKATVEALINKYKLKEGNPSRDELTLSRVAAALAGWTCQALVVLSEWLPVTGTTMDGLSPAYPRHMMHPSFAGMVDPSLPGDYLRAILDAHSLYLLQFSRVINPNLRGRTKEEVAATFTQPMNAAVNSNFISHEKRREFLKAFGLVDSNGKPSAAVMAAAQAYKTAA
* = called active by the depositor; ! = not active in a repeat.

SMILES | RVFV N-RNA inh
CCCc1cc(=O)[nH]c2nnc(SCC(=O)Nc3ccccc3C(F)(F)F)n12 | 97
CN1C(=O)C(O)(C2OC(C)(C)CCC2=O)c2ccccc21 (stereo not given) | 95
O=C1NC(=O)/C(=C/c2ccc(-c3ccc(F)cc3O)o2)S1 | 102
Cc1ccc(S(=O)(=O)CCSc2nccn2C)cc1 | 90
CC1CN(CCC(=O)Nc2ccc(S(N)(=O)=O)cc2)CC(C)O1 (stereo not given) | 94
CN=c1nc(-c2ccccc2)n(-c2ccccc2)s1 | 50*
COCC(C)NC(=O)c1cccc(Cl)c1 (stereo not given) | 91
CCN(CC)Cc1c(O)ccc2cc(-c3ccc(OC)c(OC)c3)c(=O)oc12 | 93
Cc1cnc(-c2ccc(Br)cc2)nc1 | 83
Cc1ccc(N2CC(C(=O)Nc3c(C(N)=O)oc4ccccc34)CC2=O)cc1 (stereo not given) | 100
S=C1NC(=S)NC(c2ccc3c(c2)OCO3)N1 | 96
CN(C)[C@@H]1C(=O)C(C(=O)NCN2CCCC2)=C(O)[C@@]2(O)C(=O)C3=C(O)c4c(O)cccc4[C@@](C)(O)C3CC12 (stereo not given in full) | 90
COC(=O)c1cc(-c2ccc(OC)cc2)n[nH]1 | 89
CCSc1nnc(-c2ccccc2)n1-c1ccccc1 | 98
O=C(CC1S/C(=N/N=C/c2ccco2)NC1=O)Nc1ccc(Cl)cc1 (stereo not given) | 73*
O=C1CN(C(=O)C2CCC2)CCN1 | 93
CCCCN1C=C(C(=O)OC)C(c2cccc(OC)c2OC)C(C(=O)OC)=C1 | 102
COC(=O)c1cc(Cc2ccc(N)c(C(=O)OC)c2)ccc1N | 100
O=C(OCc1ccc2nonc2c1)c1cc(-c2ccccc2)nc2ccccc12 | 92
CCC(c1c(N)[nH]c(=S)[nH]c1=O)c1c(N)[nH]c(=S)[nH]c1=O | 95
C=CCSc1nnc(-c2cc(C(C)(C)C)nn2Cc2ccc(F)cc2)n1C | 97
Cc1cc(N2CCOCC2)ccc1/C=c1\sc2nc3ccccc3n2c1=O | 100
c1cc2nc3c(nc2c2nonc12)CCCC3 | 94
COc1ccc2nc3cc(Cl)ccc3c(Nc3cc(CN4CCCC4)c(O)c(CN4CCCC4)c3)c2n1 | 103
CC(C)C(=O)Nc1cccc(C(=O)Nc2ccccc2)c1 | 98
SMILES | RVFV N-RNA inh
C=CCc1cccc(/C=N/n2c(-c3ccccc3C)n[nH]c2=S)c1O | 86
Clc1ccc2c(c1)NNc1nncn1-2 | 93
CNC(=O)c1cc(Cl)ccc1I | 89
O=S(Nc1ccc2c(c1)OCCO2)C12CC3CC(CC(C3)C1)C2 (stereo not given) | 92
S=C(c1c[nH]c2ccccc12)N1CCCCC1 | 92
O=C(CC(Sc1ccccc1)c1ccc2c(c1)OCO2)c1ccco1 (stereo not given) | 100
O=C(O)c1ccc(-c2ccccc2)cc1 | 96
CC(C)COC(=O)c1ccc(N)cc1 | 95
CCN(CC)CCCC(C)Nc1c2ccc(Cl)cc2nc2ccc(OC)cc12 (stereo not given) | 34*
OCC1NCC(O)C(O)C1O (stereo not given) | 93
CC1CCN(C(=O)c2cccc(-c3nnc(-c4ccccc4)o3)c2)CC1 | 96
NC(=O)CSc1nc2ccc(Cl)cc2[nH]1 | 100
CC(C)c1cc(N=NC(N)=O)cc(C(C)C)c1O | 92
Cc1nc(-c2ccc(S(=O)(=O)N3CCCN(CCc4ccccc4)CC3)s2)cs1 | 99
CN1CCC(=C2c3ccccc3C=Cc3ccccc32)CC1 | 101
N#Cc1cc(Oc2ccccc2Cl)c(-n2nnc3ccccc32)cc1C#N | 98
CCNC(=O)CC1S/C(=N\N=C\c2ccc(C)o2)NC1=O (stereo not given) | 95
COC(=O)c1c(N)c(C#N)c(C)n1-c1ccccc1 | 93
CCOC(=O)c1c(C)noc1/C(C)=N\OC(=O)c1ccccc1 | 92
CSc1n[nH]c(=O)n1-c1cccc(Cl)c1 | 90
CN1CCN(C(=O)CSCc2ccc(Br)cc2)CC1 | 99
CC(C)=N/N=C1\NC(=O)C(Cc2ccccc2)S1 (stereo not given) | 102
CC(C)S(=O)(=O)c1cnc(-c2cnccn2)nc1N | 90
CN1C(=O)C(=Cc2cc3c(cc2Cl)OCO3)C(=O)N(C)C1=S | 98
C=CCNC(=S)Nc1ccc(C)cc1OC(F)F | 98
SMILES | RVFV N-RNA inh
CCNC(=O)Oc1noc2ccc(C)cc12 | 96
CC(=O)N1CCN=C1SCc1ccc(Br)cc1 | 92
O=C(C1c2ccccc2Oc2ccccc21)N1CCC2(CC1)OCCO2 | 99
CC1CCN(CC(=O)NCc2ccccc2)CC1 | 95
CCOC(=O)/C(C#N)=C/c1ccc(-c2cccs2)s1 | 19*
Nc1ccc(C2CCCc3nonc32)c2nonc12 (stereo not given) | 101
C[C@]12CC[C@H](O)CC1=CC[C@@H]1[C@@H]2CC[C@@]2(C)[C@H]1CC[C@]2(C)O | 99
COCCOc1cc(COC)nc(-c2cccc(C)c2)n1 | 94
CCN(CC)Cc1c(O)ccc2c1O/C(=C\c1ccc(C(=O)OC)cc1)C2=O | 59
Cc1cn2c(=O)c3c4c(sc3nc2s1)CCCC4 | 98
NCC(CC(=O)O)c1ccc(Cl)cc1 (stereo not given) | 99
N#CC(C#N)=Cc1ccc(-c2cccs2)s1 | 86
CCC1(CC)C(=O)N=C(SCC(=O)Nc2c(C)n(C)n(-c3ccccc3)c2=O)N(C)C1=O | 97
CC(=O)Nc1nc2ccc(S(=O)(=O)N3CCOCC3)cc2s1 | 92
CC(C)(C)C(=O)NNc1ncnc2sccc12 | 102
O=C1C=C(O)c2cccc3cccc1c23 | 45*
O=C1C=CC(=O)C(c2ccc(C(=O)O)cc2)=C1 | 52*
CCOC(=O)c1cnc2c(F)ccc(F)c2c1Oc1cccnc1 | 86
C=CCn1c(C(C)O)nc2ccccc21 (stereo not given) | 97
CC(CN(C)C)CN1c2ccccc2CCc2ccccc21 (stereo not given) | 94
CSc1cccc(NC(=O)CC#N)c1 | 97
O=c1c(C=NCc2ccc3c(c2)OCO3)c(O)n(C2CCCCC2)c(=O)n1C1CCCCC1 | 101
